The panel holds about 83,000 compounds, 20% with a hit somewhere; the sample as a whole holds those more often.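 96-well plates, one dose, 48 hours. Percent growth reported; active if below 10.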 Unmarked numbers belong to inactive results. The source made the active and inactive calls.
test system: HL-60(TB) leukemia; test: NCI-60 one-dose screen, 48 h (100 = growth as untreated, 0 = no growth, -100 = all killed); conditions: 10 µM unless noted

Structure (SMILES)	growth
Cc1cc(Nc2nc(-c3ccc(F)cc3)nc3ccccc23)n[nH]1	39%
CCOC(=O)CSC(=S)SCC(=O)OCC	103%
O=C(OCc1ccc2c(Cl)cc(Cl)c(O)c2n1)c1cc2ccccc2[nH]1	-36.1% (active)
C(=C\c1cn(-c2ccccc2)nc1-c1ccccc1)/c1nnc(-c2c[nH]c3ccccc23)o1	98.1%
COc1ccc(/C=C/c2nc(Nc3cccc(NC(C)=O)c3)c3ccccc3n2)cc1	78.5%
NCCSSC/C=C\CSSCCN	59.1%
C[n+]1c2ccccc2c(Nc2ccc(NS(=O)(=O)CCCCN=C(N)N)cc2)c2ccc(N)cc21	16.7%
CN(C)c1cccc2c(S(=O)(=O)N[C@H]3CC[C@H]4[C@@H]5CCc6cc(O)ccc6[C@H]5CC[C@]34C)cccc12	-26.7% (active)
COc1ccc(C(=O)C/C(=C\c2ccc(O)c(OC)c2)C(=O)NN)cc1	66.4%
CCn1c2c(c3ccccc31)SC1c3cccn3CCN1C2=S (centres undefined)	87.5%
Cc1cc(N2CCN(CC(=O)Nc3ccc4c(ccn4C)c3)CC2)nc(N2CCCCCC2)n1	74.7%
COc1ccc(C(=O)COc2ccc(/C=C3\Oc4ccc(OC)cc4C3=O)cc2)cc1	94.1%
Cc1ccc(C(=O)O)c(N)c1C	95.1%
O=C(O)CCCN1C(=O)/C(=C/c2cn(-c3ccccc3)nc2-c2ccc([N+](=O)[O-])cc2)SC1=S	83.4%
O=C1COCCN1c1ccc(Nc2nc(Cl)nc(N3CCOCC3)n2)cc1	90.5%
COc1cc2c(cc1OCCCCCn1c(-c3ccc(OCc4ccccc4)cc3)nc3cc(N4CCOCC4)ccc31)N=C[C@@H]1CCCN1C2=O	12.7%
COc1cc(OC)c(Cl)cc1N	131%
C#Cc1cccc(Nc2ncnc3ccc(-c4cnc(Cl)c(NS(C)(=O)=O)c4)cc23)c1	-5.77% (active)
Cc1ccc(C(=O)Nc2cccc(F)c2)cc1NC(=O)C1(c2ncnc3[nH]ccc23)CC1	64.7%
CC(=O)O[C@@H]1/C=C/C(=O)N[C@@H](C)CCC/C=C/[C@@H]2CCC[C@H]21	99.8%

Structure (SMILES)	growth
COCc1cc2c(cc1Br)OCO2	105%
c1ccc(-c2nnc(-c3c[nH]c4ncccc34)s2)cc1	98.4%
S=c1ccnc[nH]1	59.3%
Nc1ncnc(Nc2ccc(C(F)(F)F)cc2)n1	89.2%
CC1(C)C2CC=C(/C=N/NC(=O)C3CCC(=O)N3)C1C2 (centres undefined)	101%
CN1C2CCC1/C(=C\c1ccc(Cl)cc1)C1=C2[C@@H](c2ccc(Cl)cc2)C(C#N)=C(N)O1 (some centres undefined)	81.8%
O=[N+]([O-])c1ccc(S(=O)(=O)OCCCCOS(=O)(=O)c2ccc([N+](=O)[O-])cc2)cc1	101%
Cc1cc2c(cc1C)Nc1sc(NC(=O)CN3CCN(C)CC3)nc1C(=O)N2	83.3%
C=CCCCCCCCCC(=O)[O][Sn]([CH2]CCC)([CH2]CCC)[CH2]CCC	-15.1% (active)
COc1ccc(OC)c(Cn2cc3c(c2)-c2oncc2CC3)c1	13.7%
CC(C)[N+](C)(CCOC(COc1ccccc1)COc1ccccc1)C(C)C	30.7%
COc1ccc(Cn2cnc3cc(C(=O)Nc4cccc5ccccc45)ccc32)c(OC)c1	-33.3% [30 µM] (active)
CCCCCCN(CCCCCC)CC(O)c1ccc2c3c(cccc13)CC2 (centres undefined)	64.6%
O=C(Nc1ccsc1C(=O)NC1CCCCC1)c1ccc(F)cc1	90.2%
COc1cc(OC)c2c(=O)c3c(CC=C(C)C)cc(OC)c(O)c3oc2c1	96.7%
CC(=O)c1c(/C=C/c2ccc(C)cc2)c2ccccc2[nH]c1=O	99.3%
Fc1ccc2c(CN3CCO[C@H](COc4cccc(Cl)c4)C3)c[nH]c2c1	27.1%
COc1ccc(/C=C/C(=O)c2ccc(Nc3nc(NCCO)nc(Nc4ccc(Cl)cc4)n3)cc2)cc1	94%
CCN(CC)Cc1cc(Nc2cc(C(F)(F)F)c(C#N)c3nc4ccccc4n23)ccc1O	-10.9% (active)

From PubChem BioAssay (NCI)
